Out of some 1,800 compounds screened, about 50 (3%) showed activity. The sample as a whole holds a higher share of actives than the screen did.
Test system: mouse p16Ink4a+/- lung fibroblasts (INKBRITE, bleomycin-injured)
Assay: percentage of GFP+ (p16Ink4a+) fibroblasts among all cells in well; higher = less depletion of p16Ink4a+ cells, active = 20 or less
Conditions: 1 µM; 3 days

SMILES | percentage of GFP+
O=C(Nc1ccc(OC(F)(F)F)cc1)c1sccc1NCc1ccnc2ccccc12 | 30.4% (inactive)
CCC(=O)N1CCN(c2ccc(-n3c(=O)ccc4cnc5ccc(-c6cnc7ccccc7c6)cc5c43)cc2C(F)(F)F)CC1 [Torin 1] | 46% (inactive)
O=C(/C=C/c1ccccc1)NC(NC(=S)Nc1ccc(Cl)cc1)C(Cl)(Cl)Cl (configuration not stated) | 58.3% (inactive)
CC[C@H](/C=C/[C@@H](C)[C@@H]1CC[C@H]2[C@@H]3CC=C4C[C@@H](O)CC[C@]4(C)[C@@H]3CC[C@@]21C)C(C)C [Stigmasterol] | 44.8% (inactive)
O=C(c1ccc(OCCN2CCCCC2)cc1)c1c(-c2ccc(O)cc2)sc2cc(O)ccc12 [Raloxifene] | 16.8% (active)
CCCSc1nc(N[C@@H]2C[C@H]2c2ccc(F)c(F)c2)c2nnn([C@@H]3C[C@H](OCCO)[C@@H](O)[C@H]3O)c2n1 [Ticagrelor] | 30.8% (inactive)
Cc1cc(C)c(CNC(=O)c2cc(-c3ccc(CN4CCOCC4)cc3)cc3c2cnn3C2CCCC2)c(O)n1 | 49.7% (inactive)
COc1ccc(-c2nc(N3CCOCC3)c3sc(CN(C)c4ncc(C(=O)NO)cn4)cc3n2)cn1 [Fimepinostat] | 3.62% (active)
OCC(O)CN1CCN(c2ccccc2)CC1 (configuration not stated) [Dropropizine] | 51.5% (inactive)
CN1CCN(CCOc2cc(OC3CCOCC3)c3c(Nc4c(Cl)ccc5c4OCO5)ncnc3c2)CC1 [Saracatinib] | 46.2% (inactive)
O=C(c1ccccc1)c1ccc2n1CCC2C(=O)O (configuration not stated) [Ketorolac] | 38.6% (inactive)
OC[C@H]1O[C@@H](n2cnc3c(O)ncnc32)[C@H](O)[C@@H]1O [Inosine] | 47.7% (inactive)
CN[C@@H](C)C(=O)N[C@H](C(=O)N1CCC[C@H]1C(=O)Nc1snnc1-c1ccccc1)C1CCCCC1 | 21.9% (inactive)
Nc1nc(O)c2ncn(COCCO)c2n1 [Aciclovir] | 45.4% (inactive)
CC1(C)CC(=O)c2c(C(F)(F)F)nn(-c3ccc(C(N)=O)c(N[C@H]4CC[C@H](O)CC4)c3)c2C1 | 6.92% (active)
NC(=S)N/N=C/c1ncccc1N [Triapine] | 17.4% (active)
Cc1[nH]c2ccccc2c1CCNC(=O)c1cccs1 [N-[2-(2-methyl-1H-indol-3-yl)ethyl]thiophene-2-carboxamide] | 39.3% (inactive)
CCC(CC)CC1(C(=O)Nc2ccccc2SC(=O)C(C)C)CCCCC1 [Dalcetrapib] | 37.6% (inactive)
Cc1cnc(NC(=O)Nc2cc(Br)c(C)cc2OC[C@@H]2CNCCO2)cn1 | 28.6% (inactive)
OC1(c2ccc(Cl)c(C(F)(F)F)c2)CCN(CCCC(c2ccc(F)cc2)c2ccc(F)cc2)CC1 [Penfluridol] | 55.9% (inactive)
